In PubChem BioAssay (NCI):
Where “and” joins values, the source holds several entries; their conditions need not be identical. Equal values may be shown once. This is part of a sample that, as a whole, favours compounds with a hit. Of some 79,000 tested, about 15% had one in any assay. No stated cut-off is given here; in the data, active means growth inhibition above about 70%; inactive means the rest.

Columns and labels:
[1] = NCI Yeast Anticancer Drug Screen. Data for the rad50 strain (AID 155);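 further: 0% = growth of vehicle-only cultures of the same strain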; details: S. cerevisiae rad50 strain growth inhibition, stronger effect = higher value; at 50.0 µM unless noted
In short: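 Compounds were tested on a yeast strain with an engineered DNA damage repair alteration; the reported value is growth inhibition normalised to vehicle treatment.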

[2] = NCI Yeast Anticancer Drug Screen. Data for the mec2-1 strain (AID 157); details: S. cerevisiae mec2-1 strain, stronger effect = higher value; at 50.0 µM unless noted
In short: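 Cells of the genetically defined mec2-1 yeast strain are incubated with test compound. Inhibition of growth is calculated against vehicle-treated controls.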

[3] = NCI Yeast Anticancer Drug Screen. Data for the sgs1 mgt1 strain (AID 161);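 further: 0% = growth of cultures given vehicle only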; details: S. cerevisiae sgs1 mgt1 strain, stronger effect = higher value; at 50.0 µM unless noted
In short: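 Genetically altered yeast, compound exposure, growth inhibition relative to vehicle.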

[4] = NCI Yeast Anticancer Drug Screen. Data for the cln2 rad14 strain (AID 165);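 further: 0% = growth equal to vehicle treated cultures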; details: S. cerevisiae cln2 rad14 strain, stronger effect = higher value; at 50.0 µM unless noted
In short: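 The screen exposed genetically defined yeast (cln2 rad14) to test compounds and scored growth inhibition relative to vehicle-treated controls.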

[5] = NCI Yeast Anticancer Drug Screen. Data for the bub3 strain (AID 167); details: S. cerevisiae bub3 mutant strain, stronger effect = higher value; at 50.0 µM unless noted
In short: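 Growth of a checkpoint-deficient yeast mutant is measured after compound exposure. Values represent inhibition relative to vehicle.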

[6] = NCI Yeast Anticancer Drug Screen. Data for the mlh1 rad18 strain (AID 175); details: S. cerevisiae mlh1 rad18 strain growth inhibition, stronger effect = higher value; at 50.0 µM unless noted
In short: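 Compound-treated yeast growth, normalised to vehicle controls. Strain bears defined DNA repair mutations.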

Measured: growth inhibition

CCCCCCNC(=O)CCN(C(=O)O)S(=O)(=O)c1ccc(NC(=O)c2ccccc2)cc1
inactive: [1] 11.7% | [2] -3.45% | [3] 8.6% | [4] 17.7% | [5] 7.4% | [6] -1.45%

O=C(O)c1cc(C(=O)C(=O)c2cc(C(=O)O)c(O)c3ccccc23)c2ccccc2c1O
inactive: [1] -31.7% | [2] -25.4% | [3] -7.15% | [4] -0.4% | [5] -17.9% | [6] -19.4%

COc1ccccc1NC(=O)Oc1c(C(C)C)cccc1C(C)C
inactive: [1] -5.35% | [2] 5.75% | [3] -3.7% | [4] -1.1% | [5] 20% | [6] -17.4%

C[N+]1(C)CCc2cc(O)c(O)cc2C1Cc1ccc(O)c(O)c1 (centres undefined)
inactive: [1] -4.35% | [2] 24.6% | [3] -29.6% | [4] 23.4% | [5] -36.8% | [6] 10.1%

COc1ccc(N2C(=O)c3c(c4[nH]c5ccc(OC)cc5c4c4ccc(C(C)(C)C)cc34)C2=O)cc1
inactive: [1] -8.85% | [2] -7.95% | [3] 4.4% | [4] 7.2% | [5] -2.95% | [6] 26.6%

NC(Cc1c[nH]c2ccccc12)C(=O)O (centres undefined)
inactive: [1] 4.2% and -1.1% | [2] -7.9% and -8.7% | [3] -13.2% and 6.55% | [4] 3% and -1.25% | [5] -28.4% and -2.7% | [6] 2.65% and -16.2%

O=[N+]([O-])c1ccc(N=Cc2ccc(N(CCF)CCF)cc2)cc1
inactive: [1] 6.9% | [2] 15.9% | [3] 16.1% | [4] -60% | [5] -9.2% | [6] 10.9%

Cc1ccc(Nc2cc(C(=O)O)c(Nc3ccc(C)cc3)cc2C(=O)O)cc1
inactive: [1] 0.7% | [2] -10.6% | [3] 12.3% | [4] 33.4% | [5] 7.85% | [6] 6.9%

O=Cc1ccc(C=O)o1
inactive: [1] 4.25% | [2] -1.8% | [3] 28.9% | [4] 6.3% | [5] -11.7% | [6] 14.2%

c1nc2nc(N3CCOCC3)nc(N3CCOCC3)c2[nH]1
inactive: [1] 11.8% | [2] -0.8% | [3] 23.9% | [4] 8.45% | [5] -17.9% | [6] 8.7%

CC1=Nc2ccc([N+](=O)[O-])cc2C1(C)C
inactive: [1] -0.35% | [2] 5.1% | [3] -7.55% | [4] -2.15% | [5] -16.1% | [6] -5.45%

CCCCOC(=O)C(O)Cc1ccoc1 (centres undefined)
inactive: [1] 5.25% | [2] -33.9% | [3] -17.9% | [4] 12.9% | [5] -14.4% | [6] -14.4%

CN(CCO)CCCC1COc2ccccc2O1 (centres undefined)
inactive: [1] -31.6% | [2] -39.1% | [3] -21.1% | [4] 6.5% | [5] -8.65% | [6] -8.35%

O=C1NC2OCC(O)C(O)C2O1 (centres undefined)
inactive: [1] 4.6% | [2] 10.1% | [3] -4.15% | [4] 12.4% | [5] 22.4% | [6] 6.45%

Cc1cc(C)c2c(=O)n(-c3ccccc3C)c(=S)n(-c3ccccc3C)c2n1
inactive: [1] 31.4% | [2] 8.35% | [3] 2.25% | [4] 1.95% | [5] -4.1% | [6] 24.7%

O=C(O)CCC1=Nc2cccc3cccc(c23)NC1=O
inactive: [1] 36.2% | [2] 32.2% | [3] 7.75% | [4] -3.35% | [5] 12.9% | [6] 13.9%

OCCN(CCO)c1ncnc2c1sc(=S)n2-c1ccccc1
inactive: [1] -0.05% | [2] -32.3% | [3] 1.15% | [4] 7.9% | [5] -5.65% | [6] 7.5%

c1ccc2c(CC3NCCN3)cccc2c1
inactive: [1] -11.3% | [2] -32.2% | [3] -55.2% | [4] 10.8% | [5] -1.4% | [6] -13%

O=C1C=CC(=O)C(CNc2ccc(C(=O)OCc3ccccc3)cc2)=C1
inactive: [1] 23.6% | [2] 8.75% | [3] -28.9% | [4] -30.6% | [5] -42.9% | [6] -3.1%

COCN1C(=N)C(C(=O)OC(C)(C)C)=C2C=C(O)C=CC21C (centres undefined)
inactive: [1] -4.5% | [2] 14.7% | [3] -23.4% | [4] 9.1% | [5] 22.2% | [6] 2.55%

CCN1C(=O)C(=O)C(c2ccccc2)(c2ccccc2)C1=O
inactive: [1] -6.3% | [2] -3.65% | [3] -4.65% | [4] -21.6% | [5] 2.9% | [6] 46.9%

Cc1ccc(N(C)S(=O)(=O)c2ccccc2[N+](=O)[O-])cc1
inactive: [1] 19.1% | [2] -17.6% | [3] 28.3% | [4] 12.1% | [5] 14.1% | [6] 19.6%

CC(=O)Nc1ccc(S(=O)(=O)NC(C)=O)cc1
inactive: [1] -5.8% | [2] -8.75% | [3] -2.7% | [4] -20.4% | [5] 6.7% | [6] 12.6%

Cc1ccc2nc(Sc3c([N+](=O)[O-])ncn3C)[nH]c2c1
inactive: [1] -16.1% | [2] -16.4% | [3] -18.2% | [4] 5.75% | [5] -20.7% | [6] -25.4%

COC1CCC2(C)C(CCC3C4CCC(OC(C)=O)C4(C)CCC32)O1 (centres undefined)
inactive: [1] 1.65% | [2] -9.55% | [3] -9.45% | [4] -6.7% | [5] -1.95% | [6] -14.8%

CCOC(=O)c1cc([N+](=O)[O-])cnc1C
inactive: [1] 5.8% | [2] 10% | [3] -1.7% | [4] 0.4% | [5] 8.45% | [6] 2.4%

O=C(O)c1cc(C(=O)O)cc(C(=O)O)c1
inactive: [1] -1.55% | [2] -16.2% | [3] -8.1% | [4] -56.9% | [5] -3.05% | [6] -30.1%

O=C(O)c1ccccc1Br
inactive: [1] 1.1% | [2] 5.4% | [3] -13.6% | [4] -6.95% | [5] -17.4% | [6] -3.35%

CC1CC(C)OC(c2ccccc2Cl)O1 (centres undefined)
inactive: [1] 24.6% | [2] 12.4% | [3] 6.3% | [4] -8.1% | [5] 12.7% | [6] 25%

COC1=Nc2ccccc2N2CCN=C12
inactive: [1] 4.55% | [2] -23.6% | [3] -8.7% | [4] -1.35% | [5] -8.75% | [6] -12.8%

CC1(C)OC2C(/C=C\C(=O)c3ccccc3)OC(n3ccc(=O)[nH]c3=O)C2O1 (centres undefined)
inactive: [1] -36.6% | [2] 10.3% | [3] 5.6% | [4] 13.4% | [5] -1.55% | [6] -1.5%

CCCC(C)C(C(=O)OCC)C(=O)OCC (centres undefined)
inactive: [1] 2.6% and -5.35% | [2] -14.5% and -5.6% | [3] -9.85% and 10.9% | [4] 21.5% and -17.4% | [5] -11.3% and -14% | [6] -15.3% and -7.4%

CC(=O)c1ccc([N+](=O)[O-])[nH]1
inactive: [1] -16.4% | [2] 23.1% | [3] -32.9% | [4] -3.8% | [5] -3.95% | [6] -5.1%

O=C(/C=C/c1ccccc1)c1ccccc1
inactive: [1] -1.8% and -29.8% | [2] 10.3% and -6.35% | [3] -8.65% and -18.8% | [4] -41% and -36.2% | [5] 21.7% and 1.7% | [6] 14.3% and -22.3%

CCO/C(C)=N\OC(=O)C(F)(F)F
inactive: [1] -0.1% | [2] -15.3% | [3] 6.55% | [4] -15.6% | [5] 1.35% | [6] -8.4%

CCCCC1(CC)COC(=O)N(C)C1 (centres undefined)
inactive: [1] 10.8% | [2] 4.95% | [3] 0.65% | [4] -7.6% | [5] 18% | [6] 3%

NCc1ccc(F)cc1
inactive: [1] 24.9% | [2] -10.7% | [3] 32% | [4] 12.7% | [5] 2.4% | [6] 26.5%

CN1N=CSC12C(=O)N(c1ccccc1)C(=O)N2c1ccccc1 (centres undefined)
inactive: [1] 0.4% | [2] -1.55% | [3] 0.95% | [4] 20.1% | [5] 3.15% | [6] -14.2%

COC(=O)CCSCc1ccccc1
inactive: [1] 2.65% | [2] 2.55% | [3] -1.6% | [4] -10% | [5] 4.8% | [6] 3.55%
